Consider seven compounds from PubChem BioAssay.

The structures appear in SMILES notation. Where “and” joins values, the source holds several entries; their conditions need not be identical. Equal entries are not always repeated.

One experiment is described as follows: HTB85 osteosarcoma cell growth inhibition, synergistic combos for chromothripsis tumors, BGB or cisplatin IC20 combos (AID 1671453).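 Further: cells exposed for 96 hours before readout; 0% = vehicle DMSO and 100% = high DMSO killing control.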 Conditions: HTB85 osteosarcoma cells, drug combinations, measured here: with BGB IC20, at 0.5 µM, stronger effect = higher value.
In the case of `CC(=O)OCC(CCn1cnc2cnc(N)nc21)COC(C)=O`, the inhibition (as a rule, the change of the read-out against control, counted positive when it falls) was -18%.
Regarding `S=c1nc[nH]c2nc[nH]c12`, the inhibition was -53.8% and -19.7% and -40.4%.
The same measure, in the same setting: with `COc1c(N2CCNC(C)C2)c(F)cc2c(=O)c(C(=O)O)cn(C3CC3)c12` (stereo not given) the figure was -22.5% and -1.96%; with `CC1COc2c(N3CCN(C)CC3)c(F)cc3c(=O)c(C(=O)O)cn1c23` (stereo not given), -68.8% and -8.08% and -9.45%; with `O=C1c2c(O)ccc(O)c2C(=O)c2c(NCCNCCO)ccc(NCCNCCO)c21`, 90.1%.
Same read-out and setting: with `CS(=O)(=O)OCCCCOS(C)(=O)=O` the figure was -9.57% and -1.65%; with `O=C(O)CCCc1ccccc1`, -24.4%.

Staying with this experiment, now noted: HTB85 osteosarcoma cells, drug combinations, measured here: with BGB IC20, at 5 µM, stronger effect = higher value.
For `CC(=O)OCC(CCn1cnc2cnc(N)nc21)COC(C)=O`, the inhibition was -24.7%.
Still for that read-out and setting: under `S=c1nc[nH]c2nc[nH]c12` stands -9.25% and -19% and -8.77%; under `COc1c(N2CCNC(C)C2)c(F)cc2c(=O)c(C(=O)O)cn(C3CC3)c12` (stereo not given), -17.3% and -16.7%; under `CC1COc2c(N3CCN(C)CC3)c(F)cc3c(=O)c(C(=O)O)cn1c23` (stereo not given), -49.9% and 8% and -6.03%.
For the compound `O=C1c2c(O)ccc(O)c2C(=O)c2c(NCCNCCO)ccc(NCCNCCO)c21`, the inhibition came to 99.7%.
Same read-out and setting: with `CS(=O)(=O)OCCCCOS(C)(=O)=O` the figure was -6.08% and 4.44%; with `O=C(O)CCCc1ccccc1`, -45.4%.

The experiment is the same for the next values; noted with them: HTB85 osteosarcoma cells, drug combinations, measured here: with cisplatin IC20, at 0.5 µM, stronger effect = higher value.
Take `CC(=O)OCC(CCn1cnc2cnc(N)nc21)COC(C)=O`: the inhibition was found to be 0.506%.
The same measure, in the same setting: with `S=c1nc[nH]c2nc[nH]c12` the figure was -18.6% and -5.87% and -28%; with `COc1c(N2CCNC(C)C2)c(F)cc2c(=O)c(C(=O)O)cn(C3CC3)c12` (stereo not given), -35.1% and -12%.
On the same count and under the same terms, under `CC1COc2c(N3CCN(C)CC3)c(F)cc3c(=O)c(C(=O)O)cn1c23` (stereo not given) stands -39.2% and 5.61% and -11.8%.
The same measure, in the same setting: under `O=C1c2c(O)ccc(O)c2C(=O)c2c(NCCNCCO)ccc(NCCNCCO)c21` stands 97.6%; under `CS(=O)(=O)OCCCCOS(C)(=O)=O`, -0.002% and 1.89%.
As to `O=C(O)CCCc1ccccc1`, the inhibition was -14.6%.

The experiment is the same for the next values; noted with them: HTB85 osteosarcoma cells, drug combinations, measured here: with cisplatin IC20, at 5 µM, stronger effect = higher value.
As to `CC(=O)OCC(CCn1cnc2cnc(N)nc21)COC(C)=O`, the inhibition was -48.5%.
Still for that read-out and setting: under `S=c1nc[nH]c2nc[nH]c12` stands -12.1% and 4.25% and -34.8%.
Still for that read-out and setting: under `COc1c(N2CCNC(C)C2)c(F)cc2c(=O)c(C(=O)O)cn(C3CC3)c12` (stereo not given) stands -18.3% and -5.81%.
Still for that read-out and setting: under `CC1COc2c(N3CCN(C)CC3)c(F)cc3c(=O)c(C(=O)O)cn1c23` (stereo not given) stands -30.4% and 7.76% and -5.54%.
Take `O=C1c2c(O)ccc(O)c2C(=O)c2c(NCCNCCO)ccc(NCCNCCO)c21`: the inhibition was 99.8%.
On the same count and under the same terms, under `CS(=O)(=O)OCCCCOS(C)(=O)=O` stands -32.8% and 17%; under `O=C(O)CCCc1ccccc1`, -12.8%.

The experiment is the same for the next values; noted with them: HTB85 osteosarcoma cells, drug combinations, single agent, at 5 µM, stronger effect = higher value.
For the compound `CC(=O)OCC(CCn1cnc2cnc(N)nc21)COC(C)=O`, the inhibition is -10%.
With `S=c1nc[nH]c2nc[nH]c12`, the inhibition is 18.8% and -4.98% and -9.17%.
As for `COc1c(N2CCNC(C)C2)c(F)cc2c(=O)c(C(=O)O)cn(C3CC3)c12` (stereo not given), the inhibition was 17.7% and -9.93%.
Consider `CC1COc2c(N3CCN(C)CC3)c(F)cc3c(=O)c(C(=O)O)cn1c23` (stereo not given), for which the inhibition is -34.4% and -4.7% and 18.3%.
Turning to `O=C1c2c(O)ccc(O)c2C(=O)c2c(NCCNCCO)ccc(NCCNCCO)c21`, the inhibition turned out to be 99.8%.
As to `CS(=O)(=O)OCCCCOS(C)(=O)=O`, the inhibition was -0.247% and 3.08%.
As to `O=C(O)CCCc1ccccc1`, the inhibition is -16.3%.
